From PubChem BioAssay (NCI)
About 83,000 compounds went through this panel and 20% of them were active in at least one assay; those are over-represented in the sample as a whole.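 The endpoint reported here, percent growth, reads 100 for growth as untreated, 0 for no net growth and -100 for all cells dead.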 Values without a mark were called inactive. Calls of active or inactive are those of the source. Rule for the calls: active = growth percent below 10; inactive = the rest.

What was measured:
Test in all cases: NCI-60 one-dose screen, 48 h (100 = growth as untreated, 0 = no growth, -100 = all killed)
[1] = system: SK-MEL-2 melanoma; settings: 10 µM
[2] = system: EKVX NSCLC; settings: 10 µM
[3] = system: SN12C renal; settings: 10 µM
[4] = system: UO-31 renal; settings: 10 µM
[5] = system: TK-10 renal; settings: 10 µM unless noted
[6] = system: ACHN renal; settings: 10 µM
[7] = system: CAKI-1 renal; settings: 10 µM
[8] = system: A498 renal; settings: 10 µM
[9] = system: CCRF-CEM leukemia; settings: 10 µM
[10] = system: MOLT-4 leukemia; settings: 10 µM

Structure (SMILES) | growth [1] | growth [2] | growth [3] | growth [4] | growth [5] | growth [6] | growth [7] | growth [8] | growth [9] | growth [10]
CC(=O)OCC(=O)[C@@]1(O)CC[C@H]2[C@@H]3CC[C@@H]4C[C@H](O)CC[C@]4(C)[C@H]3C(=O)C[C@@]21C | 101% | 98.4% | 102% | 96.3% | 110% | 107% | 89.4% | 91.8% | 74% | 79.8%
O=C(CCNNC(=O)c1ccncc1)NCc1ccccc1 | 94.3% | 106% | 97.1% | 91.3% | 133% | 93% | 109% | 110% | 5.43% (active) | 99%
CC1OC(Oc2c(-c3ccc(O)c(O)c3)oc3cc(O)cc(O)c3c2=O)C(O)C(O)C1O (stereo not drawn) | 104% | 110% | 102% | 92.5% | 103% | 113% | 102% | 99.5% | 106% | 108%
CCOC(=O)C(CCC(C)C)C(=O)OCC | 97.5% | 99.3% | 109% | 84.7% | 86.8% | 101% | 100% | 91.3% | 99.9% | 83.8%
S=c1sc2ccccc2n1CN1CCCCC1 | 94% | 104% | 109% | 77.2% | 93.7% | 98.7% | 88.2% | 96.5% | 102% | 112%
CCc1ccc(/C(C#N)=C/C=C/c2ccccc2)cc1 | -12.2% (active) | 52.3% | 53.2% | 42.9% | 16.9% | 58.3% | 53.7% |  | -5.51% (active) | 20.7%
COc1ccc(C(O)c2ccccc2)cc1 (stereo not drawn) | 112% | 101% | 104% | 81.9% | 101% | 106% | 100% | 102% | 106% | 94.1%
CCOC(=O)C1OC1c1ccccc1 (stereo not drawn) | 114% | 98.4% | 105% | 89.2% | 103% | 104% | 98.6% | 96.8% | 109% | 107%
C/C=C/CC(C)C(O)C1C(=O)NC(CC)C(=O)N(C)CC(=O)N(C)C(CC(C)C)C(=O)NC(C(C)C)C(=O)N(C)C(CC(C)C)C(=O)NC(C)C(=O)NC(C)C(=O)N(C)C(CC(C)C)C(=O)N(C)C(CC(C)C)C(=O)N(C)C(C(C)C)C(=O)N1C (stereo not drawn) | -36.5% (active) | 26.7% | 27.4% | 24.1% | 31.3% | 16.8% | 31% | -5.73% (active) |  | -4.07% (active)
O=C(/C=C\c1ccc(O)cc1)c1ccccc1 | 114% | 91.3% | 89% | 67.8% | 95.2% | 97.2% | 85.1% | 114% |  | 96.1%
O=[N+]([O-])c1ccccc1N=Nc1ccc(O)cc1O | 134% | 116% | 107% | 66.3% | 140% | 109% | 95.1% | 139% |  | 101%
O=C1c2ccccc2C(=O)c2c1ccc(C(=O)O)c2[N+](=O)[O-] | 119% | 109% | 101% | 85.1% | 109% | 98.8% | 98.8% | 84% |  | 93.5%
CCOC(=O)c1cc2cccc(OC)c2oc1=O | 74.9% | 107% | 107% | 105% | 110% | 117% | 132% |  | 91.7% | 89.9%
CC1(C)N=C(N)N=C(N)N1c1ccc(Cl)cc1 | 71% | 48.4% | 41.4% | 85.9% | 69.7% | 67.4% | 99.9% | 120% |  | 53.6%
CCN(CC)C(=O)/C=C(/C)c1ccccc1 | 113% | 107% | 104% | 102% | 107% | 110% | 100% | 86.6% | 100% | 114%
